Source: PubChem
Shown is part of a subset that was picked to be rich in hits.
CHX counter = Cycloheximide Counterscreen for Small Molecule Inhibitors of Shiga Toxin; cell reporter, cycloheximide protein synthesis inhibition counterscreen; max response, %; actives 12% (n = 300,000); AID 2314, 2010; in the data active = max response mostly above about 13%, no sharp cut-off; inactive = mostly below about 14%; note: read at 38.3 µM for the half of the compounds with a filed dose; 0% is about no effect
Shiga inhibitor = A qHTS for Small Molecule Inhibitors of Shiga Toxin. Vero cells, Shiga toxin protein synthesis inhibition reporter. inhibition, % at 38.7 µM. actives 9.2% (n = 290,000); in the data active = inhibition mostly above about 28%, no sharp cut-off; inactive = mostly below about 43%; note: 0% is about no effect
AmpC inh detg = qHTS Inhibitors of AmpC Beta-Lactamase (assay with detergent). AmpC hydrolysis of nitrocefin, absorbance 480 nm, 0.01% Triton. actives 0.041% (n = 370,000). Potency, µM (doses to about 114 µM), inactives show top-dose activity change, negative = inhibition, actives largely listed as inhibitors. P00811;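 note: potency is the fitted concentration of half-maximal effect; 0% = no-compound wells and -100% = no-enzyme wells; nearly all actives have a fitted effect of over 25% in size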
Target sequence (P00811 whole entry, looked up): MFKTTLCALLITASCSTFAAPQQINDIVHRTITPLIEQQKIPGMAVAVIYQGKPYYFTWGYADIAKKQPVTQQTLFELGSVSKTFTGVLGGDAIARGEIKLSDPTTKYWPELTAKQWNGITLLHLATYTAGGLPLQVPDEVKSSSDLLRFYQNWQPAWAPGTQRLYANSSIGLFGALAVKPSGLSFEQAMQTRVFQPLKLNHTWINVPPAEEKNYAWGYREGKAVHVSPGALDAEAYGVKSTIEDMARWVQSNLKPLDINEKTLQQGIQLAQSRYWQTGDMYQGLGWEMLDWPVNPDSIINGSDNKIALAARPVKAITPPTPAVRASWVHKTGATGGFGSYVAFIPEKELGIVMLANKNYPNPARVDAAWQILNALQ
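AmpC (5.3 nM in the dispensed reagent) in 20 mM phosphate pH 7.0 with 0.01% (detergent screen) or 0.0001% Triton X-100 was preincubated with compounds for 15 min at room temperature. Nitrocefin was then added from an 800 uM solution, and hydrolysis was followed at 480 nm.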
NS1 inh = qHTS Assay for Inhibitors of Influenza NS1 Protein Function. Potency, µM (series often up to 46.1 µM), for the others: at the highest dose activity, positive = more growth. AID 2326, 2010. actives 0.4% (n = 270,000); calls by dose curve; note: potency is the fitted concentration of half-maximal effect; actives are rising curves; nearly all actives have a fitted effect of over 50% in size
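Read-out: OD600 growth recovery of NS1-expressing budding yeast. Cells grown overnight at 30C in -URA glucose medium, washed, resuspended and diluted 1:100 in 2% galactose assay medium, pH 6.0. Same strain lacking NS1 served as positive control.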
AmpC inh no detg = qHTS Inhibitors of AmpC Beta-Lactamase (assay without detergent). P00811. AmpC nitrocefin hydrolysis, absorbance 480 nm, 0.0001% Triton. Potency, µM (series often up to 57.1 µM), for inactives: at the highest dose activity change, negative = inhibition, most hits filed as inhibitors. actives 0.52% (n = 330,000);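 note: potency is the fitted concentration of half-maximal effect; plate controls were no compound for no effect and no enzyme for full effect; nearly all actives have a fitted effect of over 20% in size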
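20 mM phosphate pH 7.0 + 0.01% (detergent screen) or 0.0001% Triton X-100; 5.3 nM AmpC reagent; cpd preinc 15 min RT; nitrocefin (800 uM stock) to start; A480 q20 s × 4 min; Activity was normalised to no-enzyme and no-compound control wells.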
* marks the source's active call; other numbers are inactive results; ? = inconclusive; . = no result given; + = active, no number; ! = not confirmed by another sample. Unless noted, calls come from the whole dose curve; as a rule, active = well fitted curve in the direction sought with a large enough effect; inconclusive = small, poorly fitted or top-dose-only effect, or another doubt; inactive = no such curve, though single readings can be large; an effect the other way counts as inactive or inconclusive.

SMILES | CHX counter | Shiga inhibitor | AmpC inh detg | NS1 inh | AmpC inh no detg
C/C(=N\NC(=O)c1c[nH]c2ccccc12)c1ccc(C)s1 | 25.0* | 38.1 | ? | 7.4% | -28.2%
COc1ccc([C@H]2[C@H](C(=O)C(C)(C)C)N3N=Cc4ccccc4C3C23C(=O)OC(C)(C)OC3=O)cc1 (stereo partly drawn) | -4.0 | -8.2 | -3.8% | 7.2% | -22.2%
CCOc1ccc(NC(=O)CSc2nccn(-c3ccc4c(c3)OCCO4)c2=O)cc1 | . | . | ? | . | -48.5%
Cc1ccc(CN=c2c([N+](=O)[O-])nn(-c3ccc4c(c3)OCCO4)n2O)cc1 | 72.8* | 164.5* | 6.3% | -19.5% | -10.9%
COc1ccc(NC(=O)c2cc(-c3cccs3)on2)c(OC)c1 | -6.7 | 7.4 | 3.4% | 13.2% | -9.0%
Cc1cccc(C)c1OCCCN1CCCC1 | -3.8 | -22.2 | -14.8% | 7.2% | -18.1%
COc1ccc(CCNC(=O)CSc2nc3[nH]ncc3c(=O)n2-c2ccc(Cl)cc2Cl)cc1OC | -2.6 | -12.9 | 6.1% | . | 69.2%
O=C(O)Cc1sc(Nc2cccc3ccccc23)nc1-c1ccc(Cl)cc1 | 20.3* | 17.6 | 0.3% | 4.7% | 7.94µM*
COc1cc(NC(=O)c2cccs2)c(C(=O)OCC(=O)c2cc(C)n(-c3ccccc3)c2C)cc1OC | 42.7* | 66.5* | -3.4% | -2.3% | -21.4%
C/C(=N/NC(=O)c1cccs1)c1cccc(NC(=O)C2CC2)c1 | 38.5* | 95.4* | -14.4% | -5.3% | -32.1%
CCCC(=O)NCc1nc2cccnc2n1Cc1ccc(F)cc1 | . | . | 4.6% | . | .
O=C(CCSc1ccccc1)Nc1ncccn1 | 29.6* | 5.2 | -8.6% | -5.5% | -11.0%
Cc1cccc(N2CCN(C(=O)CN3C(=O)COc4ccc(S(=O)(=O)N5CCC(C)CC5)cc43)CC2C)c1 (stereo not drawn) | . | . | 3.7% | . | .
O=C(Nc1c(Cl)cccc1Cl)c1cc(-c2cccc(O)c2)on1 | . | . | 17.6% | . | .
Cc1ccc(S(=O)(=O)CCC(=O)Nc2nc(C(C)(C)C)cs2)cc1 | 0.5 | 5.1 | 3.9% | -10.5% | -10.3%
COc1ccc(OCc2cc(C(=O)NC(C)Cn3cncn3)no2)c(Cl)c1 (stereo not drawn) | 39.5* | 62.3* | 3.0% | -7.1% | 27.4%
COc1cc(SC)ccc1C(=O)Nc1ccon1 | 33.7* | 60.0* | -11.5% | -11.5% | -18.9%
COc1cc(-c2nc3cnccn3c2Nc2ccc(C)cc2)ccc1O | 16.7 | 1.9 | -8.4% | 15.2% | -20.2%
Cc1nc2nc(C)c(NS(=O)(=O)c3ccc4c(c3)CCCC4)c(=O)n2[nH]1 | -3.5 | -5.7 | -18.0% | 28.2% | -15.9%
Cc1occc1C(=O)NC1CCCCCCC1 | 39.7* | 60.3* | -2.2% | -97.2% | 1.3%
O=C(NCc1ccc2c(c1)OCO2)C1COc2ccccc2O1 (stereo not drawn) | 13.4 | 33.9* | -3.8% | -7.7% | -12.6%
Cc1ccc(C)c(NC(=O)c2cnc3sc(N4CCOCC4)nn3c2=O)c1 | . | . | -6.3% | . | .
COc1cc2c(cc1NC(=O)C1CCCO1)oc1ccccc12 (stereo not drawn) | 50.1* | 133.6* | 4.8% | -104.3% | 37.3%
COc1cccc(CNC(=O)Cn2c(=O)cc(C(F)(F)F)c3c(C)nn(C)c32)c1OC | . | . | 18.7% | . | .
Cc1cc(NC(=O)c2cccc(COc3ccc(Br)cc3)c2)no1 | 111.8* | + | 3.0% | 1.4% | -16.9%
SMILES | CHX counter | Shiga inhibitor | AmpC inh detg | NS1 inh | AmpC inh no detg
COc1cccc(-c2csc(NNC(=O)c3cccs3)n2)c1 | 14.6 | 36.3 | 8.7% | ? | -55.8%
COc1ccc(NC(=O)c2cccnc2SC)cc1OC | -0.2 | -6.3 | -7.1% | . | -22.7%
CCC(C(=O)OC)n1cnc2c(nnn2-c2ccc(F)cc2)c1=O (stereo not drawn) | 9.1* | 17.3 | ? | -14.0% | -10.9%
O=[N+]([O-])c1ccc(/C=N/N=C/c2ccc([N+](=O)[O-])o2)o1 | 10.4 | 6.1 | 4.2% | . | -23.3%
CC(C)C(=O)Nc1ccc2nn(-c3ccccc3)nc2c1 | 38.7* | 103.2* | 2.6% | -10.1% | -21.1%
CCN(CC)CCN(C(=O)c1ccccc1OC)c1nc2ccc(F)cc2s1 | 20.5* | 59.1 | 3.9% | . | 50.4%
CCOC(=O)C1CCN(C(=O)c2cc3cc4ccc(C)cc4nc3o2)CC1 | 29.6* | 45.0* | -0.6% | -27.3% | 69.7%
CCc1ccc(NC(=O)c2ccccc2SC)cc1 | 31.3* | 47.2 | -9.6% | -3.5% | -36.9%
Cc1cc(C)c2c(N)c(C(=O)N/N=C/c3cccs3)sc2n1 | 53.5* | 91.9* | -6.7% | -3.2% | -18.0%
O=C(NCc1ccc(Cl)cc1)c1noc2c1CCCC2 | 24.8* | 39.6* | 1.6% | -42.8% | -12.0%
Cc1ccc(CN=C2Nc3ccccc3CS2)cc1 | 34.5* | 82.2* | ? | -20.3% | -28.1%
Cc1cccc(-c2ncc(CN3CCN(CC(C)C)C(CCO)C3)cn2)c1 (stereo not drawn) | 15.5 | 41.1* | -5.6% | -1.6% | 23.4%
Cc1cc(C(=O)OCC(=O)c2ccc(Br)s2)no1 | 2.1 | -3.0 | -3.1% | -18.1% | -27.2%
Cc1ccc(/C(N)=N/OC(=O)c2ccc(F)cc2)cc1 | 48.8* | 91.4* | 0.7% | -26.5% | -5.6%
O=C(C(=O)N1CCN(Cc2ccc3c(c2)OCO3)CC1)c1c[nH]c2ccccc12 | -3.3 | -5.9 | -4.9% | -14.2% | 64.0%
C[N+](C)([O-])Cc1cc(-c2ccccc2)ccc1O | . | . | . | -1.7% | .
CCN(CC)CCCNC(=O)c1ccc2c3n(nc2c1)-c1ccc(Cl)cc1CO3 | . | . | -1.2% | . | 51.7%
Cc1cccc(CNC(=O)c2ccccc2NC(=O)C2=CSCCO2)c1 | 6.4 | 8.8 | 2.4% | -7.8% | -30.9%
CO[C@@]1(NC(=O)Cc2cccs2)C(=O)N2C(C(=O)O)=C(COC(N)=O)CS[C@@H]21 | -0.7 | -3.5 | 39.8µM* | 16.3% | -41.2%
C=C(C)COc1ccc2c(c1)CCC1C2CC[C@]2(C)C(=O)/C(=N/O)CC12 (stereo partly drawn) | . | . | . | 12.7% | .
CN1CCN(c2ccc(NC(=O)c3ccc(Oc4ccccc4)cc3)cc2)CC1 | 10.1 | 30.7* | -8.6% | -10.9% | 40.9%
CSc1nc(-c2ccccc2)nn1S(=O)(=O)c1ccc(Cl)cc1 | -2.3 | -4.3 | ? | ? | -17.0%
CCOc1ccc(C(=O)NC(C)C2COc3ccccc3O2)cc1 (stereo not drawn) | 10.5* | 33.7 | ? | 1.8% | -19.7%
CCn1ncc(Br)c1C(=O)Nc1sc2c(c1C(N)=O)CCC2 | 21.6 | 10.9 | -7.9% | -16.8% | 4.8%
COc1cc(/C=C2\C(=N)N3N=C(S(C)(=O)=O)SC3=NC2=O)ccc1OC(=O)c1ccco1 | -2.9 | 9.3 | -12.1% | 13.0% | -26.8%
SMILES | CHX counter | Shiga inhibitor | AmpC inh detg | NS1 inh | AmpC inh no detg
CCOC(=O)CNc1nc(Cl)nc(N2CCCCC2)n1 | 12.3* | 61.2 | -1.1% | -6.1% | -0.6%
O=C(CNc1cccc([N+](=O)[O-])c1)N/N=C/c1ccc([N+](=O)[O-])o1 | -0.9 | -7.3 | -7.8% | 4.9% | -16.8%
CSc1cccc(NC(=O)COc2ccccc2)c1 | 40.1* | 61.0 | -5.2% | -55.6% | -18.5%
Cc1ccc(CNc2nc(-c3ccco3)nn2C(=O)c2ccccc2[N+](=O)[O-])cc1 | . | . | -6.0% | . | .
CC1CCC(NC(=O)c2ccc3c(c2)N(Cc2ccccc2)C(=O)c2ccccc2S3(=O)=O)CC1 (stereo not drawn) | . | . | -2.5% | . | .
Cc1ccc(S(=O)(=O)c2nc(-c3ccccc3Cl)oc2N(C)C)cc1 | 57.0* | 86.1* | -3.7% | 5.4% | 12.1%
CCOCCCNC(=O)c1ccc2c(c1)ncn2C1CCCC1 | 23.7* | 28.6* | -14.1% | -1.0% | -13.7%
